32 compounds from ChEMBL document CHEMBL3433997, “St. Jude Leishmania screening dataset” (2016) can be followed below.

Common to all, as to format: functional
Test [1] addresses Solute carrier family 2, facilitated glucose transporter member 1 (Homo sapiens) (UniProt P11166). Kind of test: ST_JUDE_LEISH: Cytotoxicity at 2uM final concentration against transgenic Leishmania Mexicana promastigotes LmGLUT1 that are glucose transport deficient and complemented with the human glucose transporter GLUT1. Activity is measured by DNA content using SYBR green in vitro.

For test [2], the target named is Hexose transporter 1 (Plasmodium falciparum) (UniProt O97467). Description: ST_JUDE_LEISH: Cytotoxicity at 2uM final concentration against transgenic Leishmania Mexicana promastigotes LmPfHT that are glucose transport deficient and complemented with the Plasmodium falciparum hexose transporter. Activity is measured by DNA content using SYBR green in vitro.
The target in test [3] is Glucose transporter (Leishmania mexicana) (UniProt O61059). Description: ST_JUDE_LEISH: Cytotoxicity at 2uM final concentration against transgenic Leishmania Mexicana promastigotes LmGT2 that are glucose transport deficient and complemented with the L. Mexicana glucose transporter 2. Activity is measured by DNA content using SYBR green in vitro.

Molecules are shown by their SMILES.

Chain of Solute carrier family 2, facilitated glucose transporter member 1 (Homo sapiens) (P11166 whole entry): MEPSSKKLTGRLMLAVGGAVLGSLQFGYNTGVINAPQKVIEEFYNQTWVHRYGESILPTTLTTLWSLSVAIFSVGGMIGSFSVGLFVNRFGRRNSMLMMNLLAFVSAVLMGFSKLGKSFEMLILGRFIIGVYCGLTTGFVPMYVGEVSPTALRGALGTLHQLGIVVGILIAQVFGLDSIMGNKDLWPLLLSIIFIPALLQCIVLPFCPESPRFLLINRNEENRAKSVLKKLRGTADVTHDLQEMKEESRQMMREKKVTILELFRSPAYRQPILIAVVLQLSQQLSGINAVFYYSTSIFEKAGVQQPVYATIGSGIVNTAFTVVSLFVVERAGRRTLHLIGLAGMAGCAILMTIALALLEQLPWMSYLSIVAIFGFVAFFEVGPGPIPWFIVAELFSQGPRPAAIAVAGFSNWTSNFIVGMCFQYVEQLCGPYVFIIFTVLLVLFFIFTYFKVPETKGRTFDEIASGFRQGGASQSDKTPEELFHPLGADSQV

Consider `FC(F)(F)Oc1cccc(CNc2noc(-c3sccc3Br)n2)c1`, for which the inhibition in test [1] was determined as 2.52%; in test [2], 2.93%; in test [3], 0.8%.
The matching figures for `COc1ccc2nccc([C@@H](O)CN3CCC(NCc4nc5cc(F)c(F)cc5[nH]4)CC3)c2c1`: 0.88%, 2.26% and -0.99%.
For `CCOc1cc(C)ccc1C1CCN(CCCCNC(=O)c2cnc(-c3ccc(C(F)(F)F)cc3)[nH]2)CC1` the same measures were -1.9%, 2.12% and -0.53%.
As for `Cc1cc(-c2cccc(CNC3CCN(C)CC3)c2)ccc1S(=O)(=O)NCCc1ccccn1`, the inhibition in test [1] is 0.29%; in test [2] it was -0.31%; in test [3], 0.73%.
For `COc1ccc(-c2nonc2NC(=O)c2ccc(OC(C)C)cc2)cc1OC` the same measures were 0.75%, 3.06% and 3.04%.
The matching figures for `CCN(CC)CCON=Cc1cc(C)c2[nH]c3ccc(OCc4ccccc4)cc3c2c1C`: -1.13%, 0.92% and -2.27%.
For `CN(C)Cc1ccc(-c2ccc(NC(=O)c3ccc4c(=O)n(Cc5ccccc5)cnc4c3)cc2)cc1` the same measures were 95.2%, 94% and 63.3%.
`Cc1cccc2nc(-c3ccc(-c4ccc(CNCc5ccc(S(C)(=O)=O)cc5)cc4)cc3)[nH]c12`: the inhibition in test [1] worked out at 12%; in test [2], 10.9%; in test [3] it was 7.88%.
For `c1ccc2c(NCCCCCCCCCNc3ccnc4ccccc34)ccnc2c1` the same measures were -0.85%, 4.91% and 8.19%.
For `Cc1ccc(O)c(Nc2c3c(c(C#N)c4nc5ccccc5n24)CCC3)c1` the same measures were 2.48%, 1.2% and -0.54%.
With `O=C(/C=C/c1ccc(Cl)c(Cl)c1)NC1CCC(CN2CCC(Cc3c[nH]c4ccccc34)CC2)CC1` (stereo unspecified), the results for the inhibition in test [1], in test [2] and in test [3] were 2.9%, 3.43% and 3.79%, respectively.
On to `CCNC(C)(C)CN(Cc1ccc(-c2ccc(C(F)(F)F)cc2)cc1)C(=O)Cn1c(CCc2cccc(F)c2F)nc(=O)c2ccccc21`, for which the inhibition in test [1] is 3.91%; in test [2], 3.3%; in test [3], 2.34%.
As for `CCC(CC)C(CC(=O)NC(C)(C)CCc1ccccc1OC)Nc1ccc(C#N)c2ccccc12` (stereo unspecified), the inhibition is 4.46% in test [1], 3.53% in test [2] and 3.55% in test [3].
For `CSc1cccc(NC(=O)Nc2ccc(I)c(OCCN(C)C)c2)c1` the same measures were 4.88%, 4.31% and 3.56%.
For `c1cc(CN2CCN(CCN3CCOCC3)CC2)cc(-c2cccc(-c3nc4ccccc4[nH]3)c2)c1` the same measures were -0.34%, -0.24% and -1.97%.
For `O=C(Cc1c[nH]cn1)Nc1ccc(-c2ccc(-c3nc4cc(F)ccc4[nH]3)cc2)cc1` the same measures were 1.05%, 0.28% and -0.48%.
With `COc1ccc(-c2cccc(CNC3CCN(C)CC3)c2)cc1S(=O)(=O)NCc1ccccc1`, the inhibition in test [1] is 4.97%; in test [2], 4.06%; in test [3] it was 4.42%.
The matching figures for `COc1ccc(NC(=O)[C@H](CC(C)C)Nc2ccnc(NCCc3ccc(F)cc3)n2)cc1`: 1.22%, 1.43% and 1.38%.
On to `N#Cc1cccc(Nc2nccc(NCC(O)c3ccccc3C(F)(F)F)n2)c1` (stereo unspecified), for which the inhibition in test [1] was 9.64%; in test [2], 7.25%; in test [3] it was 3.83%.
The matching figures for `CCC(C)NC(=O)CN1CN(c2ccccc2)C2(CCN(C(=O)c3ccc(-c4ccccc4)cc3)CC2)C1=O` (stereo unspecified): 8.23%, 11.5% and 7.73%.
For `CC(C)CN1CCN(c2nc(C#N)c3c(c2C(=S)NC2CCCCC2)CC(C)(C)OC3)CC1` the same measures were 0.49%, -1.31% and -1.75%.
The matching figures for `COc1ccc2c(c1)CCN(CCN1CCC(CNC(=O)c3ccc(-c4ccc(C#N)cc4)cc3)CC1)C2`: -0.11%, 1.19% and 2.22%.
Consider `O=C(NC1CCN(Cc2ccccc2O)C1)c1ccc(Cl)c(Cl)c1` (stereo unspecified), for which the values for the inhibition in test [1], in test [2] and in test [3] were 0.72%, 0.7% and -5.99%, respectively.
The matching figures for `CC(C)(C)c1ccc(-c2csc(NC(=O)CC(c3ccccc3)c3ccccc3)n2)cc1`: 1.4%, 1.95% and 2.07%.
For `COc1ccc(-c2ccc(NC(=O)c3cccc(Cl)c3)cc2)cc1CN1CCCC1` the same measures were 11.7%, 2.9% and 4.28%.
The matching figures for `CCCN(CCC)c1nn2c(=O)c(C(=O)N3CCN(Cc4ccccc4)CC3)cnc2s1`: 1.4%, 1.87% and 2.14%.
Consider `O=C(/C=C/c1ccc(Cl)c(Cl)c1)NCCCCCN1CCC(NC(=O)NC2CCCCC2)CC1`, for which the inhibition in test [1] amounted to 1.02%; in test [2], 0.4%; in test [3], 1.22%.
For `COc1ccc(C(=O)NCCCCN2CCC(c3ccc4c(c3OC)CCCC4)CC2)cc1-c1ccc(C(F)(F)F)cc1` the same measures were -1.89%, 0.84% and -1.69%.
The matching figures for `OC(CNCCCc1ccccc1)c1cc(OCc2ccccc2)cc(OCc2ccccc2)c1` (stereo unspecified): 6.81%, 2.05% and 1.79%.
In the case of `O=S(=O)(c1cccc(F)c1)c1ccc(Nc2ncnc3cc(Br)sc23)cc1Cl`, the inhibition in test [1] is 3.23%; in test [2], 2.8%; in test [3], -1.17%.
The matching figures for `CNC(=O)c1cnc(Nc2ccc(N3CCN(C)CC3)cc2)nc1Nc1cccc(OC)c1`: 3.74%, 2.74% and 5.02%.
For `c1ccc(Oc2ccc(Nc3ccnc(Nc4ccc(OCCN5CCCCC5)cc4)n3)cc2)cc1` the same measures were 8.95%, 12.8% and 18.4%.
